# Assay results reported in US20100081621, “Crystal structure of the catalytic domain of the viral restriction factor APOBEC3G” (published 2010).
# Biological target: APOBEC3G R374E/R376D (Homo sapiens, UniProt Q9HC16 Q9HC16:1-384, R374E,R376D)
# Assay: FP; binding impaired by 46%; 5 mM MgCl2, 37 C
# Conditions: tags: Sf9, pAcG2T; label: internal fluorescein-dT; ssDNA; [15 (fluorescein-dT)]
# Protocol: Apo3G-DNA binding were monitored by changes in steady state fluorescence depolarization (rotational anisotropy). Reaction mixtures (70 μl), containing an F-labeled DNA ([…]) in buffer (50 mM HEPES, pH 7.3, 1 mM DTT and 5 mM MgCl₂) and varying concentration of 0 to 500 nM Apo3G, were incubated at 37° C. The sequence of the ssDNA is: tta gat gag tgt aa(FdT) gtg ata tat gtg tat. Rotational anisotropy was measured as described previously (Chelico et al., 2006). The fraction of DNA bound to protein was determined as described previously (Bertram et al., 2004).
# Chain of APOBEC3G R374E/R376D (Q9HC16 whole entry R374E/R376D, one chain of several): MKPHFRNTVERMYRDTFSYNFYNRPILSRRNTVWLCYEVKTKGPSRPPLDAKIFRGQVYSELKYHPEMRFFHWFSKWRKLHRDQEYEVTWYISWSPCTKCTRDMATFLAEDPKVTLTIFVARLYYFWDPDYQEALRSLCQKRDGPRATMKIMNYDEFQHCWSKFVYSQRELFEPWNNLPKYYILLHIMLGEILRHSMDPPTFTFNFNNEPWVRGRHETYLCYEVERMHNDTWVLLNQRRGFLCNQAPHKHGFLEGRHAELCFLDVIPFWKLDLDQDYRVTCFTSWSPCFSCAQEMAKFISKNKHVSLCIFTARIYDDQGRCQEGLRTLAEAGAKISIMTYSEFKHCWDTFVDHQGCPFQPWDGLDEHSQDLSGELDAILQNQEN
row,Sequence,binding signal
1,TTAGATGAGTGTAATGTGATATATGTGTAT,54 % of wt
